In PMC11006913:

Key:
Experiment in all cases: PBM; 200 nM protein, PBS
Settings in all cases: dsDNA, one strand shown
MSX2 [1] = target: MSX2 (Homo sapiens, UniProt P35548 130-214, R199I)
ALX1 [2] = target: ALX1 (Homo sapiens, UniProt Q15699 118-204, L144V)
ALX1 [3] = target: ALX1 (Homo sapiens, UniProt Q15699 118-204, L144R)
MSX2 [4] = target: MSX2 (Homo sapiens, UniProt P35548 130-214)
MSX2 [5] = target: MSX2 (Homo sapiens, UniProt P35548 130-214, F161Y)
ALX1 [6] = target: ALX1 (Homo sapiens, UniProt Q15699 118-204)
VAX1 [7] = target: VAX1 (Homo sapiens, UniProt Q5SQQ9 86-172)
VAX1 [8] = target: VAX1 (Homo sapiens, UniProt Q5SQQ9 86-172, T142I)
VAX1 [9] = target: VAX1 (Homo sapiens, UniProt Q5SQQ9 86-172, K157R)
ALX3 [10] = target: ALX3 (Homo sapiens, UniProt O95076 139-225, N203Q)
ALX3 [11] = target: ALX3 (Homo sapiens, UniProt O95076 139-225)
ALX3 [12] = target: ALX3 (Homo sapiens, UniProt O95076 139-225, L168Q)
ALX3 [13] = target: ALX3 (Homo sapiens, UniProt O95076 139-225, L168V)
ALX3 [14] = target: ALX3 (Homo sapiens, UniProt O95076 139-225, N203S)
NKX3-2 [15] = target: NKX3-2 (Homo sapiens, UniProt P78367 192-278, P234S)
NKX3-2 [16] = target: NKX3-2 (Homo sapiens, UniProt P78367 192-278)
NKX3-2 (Homo sapiens, UniProt P78367 192-278), sequence (P78367 192-278): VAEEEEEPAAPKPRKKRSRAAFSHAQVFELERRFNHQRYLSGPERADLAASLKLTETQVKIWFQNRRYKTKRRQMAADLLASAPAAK

MSX2 (Homo sapiens, UniProt P35548 130-214, F161Y), sequence (P35548 130-214 F161Y): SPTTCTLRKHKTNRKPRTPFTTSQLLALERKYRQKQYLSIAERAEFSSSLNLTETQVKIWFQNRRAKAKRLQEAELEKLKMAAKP
ALX1 (Homo sapiens, UniProt Q15699 118-204), sequence (Q15699 118-204): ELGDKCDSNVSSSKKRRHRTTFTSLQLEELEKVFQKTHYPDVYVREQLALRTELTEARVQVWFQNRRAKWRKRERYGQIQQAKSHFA
ALX1 (Homo sapiens, UniProt Q15699 118-204, L144V), sequence (Q15699 118-204 L144V): as the sequence (Q15699 118-204) above, with L27V counted along it
MSX2 (Homo sapiens, UniProt P35548 130-214), sequence (P35548 130-214): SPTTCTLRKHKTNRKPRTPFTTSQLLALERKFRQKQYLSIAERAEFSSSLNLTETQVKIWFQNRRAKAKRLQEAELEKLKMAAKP
MSX2 (Homo sapiens, UniProt P35548 130-214, R199I), sequence (P35548 130-214 R199I): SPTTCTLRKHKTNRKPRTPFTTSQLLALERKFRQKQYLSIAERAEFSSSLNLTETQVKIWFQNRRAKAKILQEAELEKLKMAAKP
ALX1 (Homo sapiens, UniProt Q15699 118-204, L144R), sequence (Q15699 118-204 L144R): as the sequence (Q15699 118-204) above, with L27R counted along it
NKX3-2 (Homo sapiens, UniProt P78367 192-278, P234S), sequence (P78367 192-278 P234S): as the sequence (P78367 192-278) above, with P43S counted along it
ALX3 (Homo sapiens, UniProt O95076 139-225, L168V), sequence (O95076 139-225 L168V): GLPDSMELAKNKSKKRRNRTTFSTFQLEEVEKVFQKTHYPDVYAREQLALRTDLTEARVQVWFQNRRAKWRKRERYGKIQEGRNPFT
VAX1 (Homo sapiens, UniProt Q5SQQ9 86-172, T142I), sequence (Q5SQQ9 86-172 T142I): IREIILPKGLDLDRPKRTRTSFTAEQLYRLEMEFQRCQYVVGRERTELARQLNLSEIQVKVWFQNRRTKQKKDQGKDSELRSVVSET
VAX1 (Homo sapiens, UniProt Q5SQQ9 86-172, K157R), sequence (Q5SQQ9 86-172 K157R): as the sequence (Q5SQQ9 86-172 T142I) above, with I57T, K72R counted along it
ALX3 (Homo sapiens, UniProt O95076 139-225, L168Q), sequence (O95076 139-225 L168Q): as the sequence (O95076 139-225 L168V) above, with V30Q counted along it
ALX3 (Homo sapiens, UniProt O95076 139-225), sequence (O95076 139-225): as the sequence (O95076 139-225 L168V) above, with V30L counted along it
VAX1 (Homo sapiens, UniProt Q5SQQ9 86-172), sequence (Q5SQQ9 86-172): as the sequence (Q5SQQ9 86-172 T142I) above, with I57T counted along it
ALX3 (Homo sapiens, UniProt O95076 139-225, N203S), sequence (O95076 139-225 N203S): as the sequence (O95076 139-225 L168V) above, with V30L, N65S counted along it
ALX3 (Homo sapiens, UniProt O95076 139-225, N203Q), sequence (O95076 139-225 N203Q): as the sequence (O95076 139-225 L168V) above, with V30L, N65Q counted along it

CCTACGGC
binding signal (MSX2 [1]): 9.61 upbm affinity estimate (log intensity, higher = more binding, comparable within an allelic series) | binding signal (ALX1 [2]): 6.56 upbm affinity estimate (log intensity, higher = more binding, comparable within an allelic series) | binding signal (ALX1 [3]): 6.66 upbm affinity estimate (log intensity, higher = more binding, comparable within an allelic series) | binding signal (MSX2 [4]): 9.61 upbm affinity estimate (log intensity, higher = more binding, comparable within an allelic series) | binding signal (MSX2 [5]): 9.63 upbm affinity estimate (log intensity, higher = more binding, comparable within an allelic series) | binding signal (ALX1 [6]): 6.68 upbm affinity estimate (log intensity, higher = more binding, comparable within an allelic series)

ATGGAAAT
binding signal (MSX2 [1]): 10.4 upbm affinity estimate (log intensity, higher = more binding, comparable within an allelic series) | binding signal (MSX2 [4]): 10.7 upbm affinity estimate (log intensity, higher = more binding, comparable within an allelic series) | binding signal (MSX2 [5]): 10.6 upbm affinity estimate (log intensity, higher = more binding, comparable within an allelic series)

AGCTATTA
binding signal (MSX2 [1]): 11.1 upbm affinity estimate (log intensity, higher = more binding, comparable within an allelic series) | binding signal (MSX2 [4]): 12.1 upbm affinity estimate (log intensity, higher = more binding, comparable within an allelic series) | binding signal (MSX2 [5]): 11.9 upbm affinity estimate (log intensity, higher = more binding, comparable within an allelic series)

TCCGCGGA
binding signal (MSX2 [1]): 9.48 upbm affinity estimate (log intensity, higher = more binding, comparable within an allelic series) | binding signal (MSX2 [4]): 9.54 upbm affinity estimate (log intensity, higher = more binding, comparable within an allelic series) | binding signal (VAX1 [7]): 7.16 upbm affinity estimate (log intensity, higher = more binding, comparable within an allelic series) | binding signal (MSX2 [5]): 9.53 upbm affinity estimate (log intensity, higher = more binding, comparable within an allelic series) | binding signal (VAX1 [8]): 7.5 upbm affinity estimate (log intensity, higher = more binding, comparable within an allelic series) | binding signal (VAX1 [9]): 7.45 upbm affinity estimate (log intensity, higher = more binding, comparable within an allelic series)

CACCAGCC
binding signal (MSX2 [1]): 9.46 upbm affinity estimate (log intensity, higher = more binding, comparable within an allelic series) | binding signal (MSX2 [4]): 9.42 upbm affinity estimate (log intensity, higher = more binding, comparable within an allelic series) | binding signal (MSX2 [5]): 9.47 upbm affinity estimate (log intensity, higher = more binding, comparable within an allelic series)

GCTCCAGC
binding signal (MSX2 [1]): 9.46 upbm affinity estimate (log intensity, higher = more binding, comparable within an allelic series) | binding signal (ALX3 [10]): 7.72 upbm affinity estimate (log intensity, higher = more binding, comparable within an allelic series) | binding signal (MSX2 [4]): 9.45 upbm affinity estimate (log intensity, higher = more binding, comparable within an allelic series) | binding signal (ALX3 [11]): 7.57 upbm affinity estimate (log intensity, higher = more binding, comparable within an allelic series) | binding signal (ALX3 [12]): 7.7 upbm affinity estimate (log intensity, higher = more binding, comparable within an allelic series) | binding signal (ALX3 [13]): 7.6 upbm affinity estimate (log intensity, higher = more binding, comparable within an allelic series) | binding signal (MSX2 [5]): 9.5 upbm affinity estimate (log intensity, higher = more binding, comparable within an allelic series) | binding signal (ALX3 [14]): 7.72 upbm affinity estimate (log intensity, higher = more binding, comparable within an allelic series)

GATGATTA
binding signal (MSX2 [1]): 11.1 upbm affinity estimate (log intensity, higher = more binding, comparable within an allelic series)

CGGCGGCA
binding signal (MSX2 [1]): 9.49 upbm affinity estimate (log intensity, higher = more binding, comparable within an allelic series) | binding signal (MSX2 [4]): 9.38 upbm affinity estimate (log intensity, higher = more binding, comparable within an allelic series) | binding signal (MSX2 [5]): 9.41 upbm affinity estimate (log intensity, higher = more binding, comparable within an allelic series)

CACGGTCG
binding signal (MSX2 [1]): 9.6 upbm affinity estimate (log intensity, higher = more binding, comparable within an allelic series) | binding signal (MSX2 [4]): 9.56 upbm affinity estimate (log intensity, higher = more binding, comparable within an allelic series) | binding signal (MSX2 [5]): 9.58 upbm affinity estimate (log intensity, higher = more binding, comparable within an allelic series)

AGCGCCGG
binding signal (MSX2 [1]): 9.57 upbm affinity estimate (log intensity, higher = more binding, comparable within an allelic series) | binding signal (MSX2 [4]): 9.53 upbm affinity estimate (log intensity, higher = more binding, comparable within an allelic series) | binding signal (MSX2 [5]): 9.52 upbm affinity estimate (log intensity, higher = more binding, comparable within an allelic series)

CTGGAACC
binding signal (ALX1 [2]): 6.21 upbm affinity estimate (log intensity, higher = more binding, comparable within an allelic series) | binding signal (ALX1 [3]): 6.18 upbm affinity estimate (log intensity, higher = more binding, comparable within an allelic series) | binding signal (ALX1 [6]): 6.07 upbm affinity estimate (log intensity, higher = more binding, comparable within an allelic series)

CGGCCGAG
binding signal (ALX1 [2]): 6.33 upbm affinity estimate (log intensity, higher = more binding, comparable within an allelic series) | binding signal (ALX1 [3]): 6.51 upbm affinity estimate (log intensity, higher = more binding, comparable within an allelic series) | binding signal (ALX1 [6]): 6.15 upbm affinity estimate (log intensity, higher = more binding, comparable within an allelic series)

CCGGGGAG
binding signal (ALX1 [2]): 6.03 upbm affinity estimate (log intensity, higher = more binding, comparable within an allelic series) | binding signal (ALX1 [3]): 6.12 upbm affinity estimate (log intensity, higher = more binding, comparable within an allelic series) | binding signal (NKX3-2 [15]): 10.5 upbm affinity estimate (log intensity, higher = more binding, comparable within an allelic series) | binding signal (ALX1 [6]): 5.94 upbm affinity estimate (log intensity, higher = more binding, comparable within an allelic series) | binding signal (NKX3-2 [16]): 10.5 upbm affinity estimate (log intensity, higher = more binding, comparable within an allelic series)
